test system: HT29 sg-Ctrl (RNF43 wildtype); assay: cell viability activity relative to DMSO (negative = inhibition); higher = more viable cells (less growth inhibition); conditions: 5 µM; 96 h
Method: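 Broad Repurposing Library primary screen at a single dose of 5 uM. HT29 sg-Ctrl and HT29 RNF43 G659fs CRISPR-edited isogenic cells were seeded at 2500 cells/well in 384-well plates in duplicate and treated for 96 h. Viability was read by CellTiter-Glo and reported as % activity relative to DMSO, with MG132 as the positive control (negative = growth inhibition).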

Compound | cell viability activity
O=C(NC[C@H](O)CO)c1ccncc1Nc1ccc(I)cc1F | -91.2%
CN(C)Cc1c(C(=O)NCCOc2ccc(C(=O)NO)cc2)oc2ccccc12 | -85.2%
CC1=NN(c2ccc(C(=O)O)cc2)C(=O)/C1=C\c1ccc(-c2cc(C)c(C)cc2[N+](=O)[O-])o1 | -79.6%
CN(C)C(=O)c1cc2cnc(Nc3ccc(N4CCNCC4)cn3)nc2n1C1CCCC1 | -39.7%
CC(C)(C)c1ccc(-c2nc3ccccc3[nH]2)cc1 | -67.1%
CC(=O)N1CCN(CCOc2ccc(C3CCN(C4=Nn5c(nnc5C(F)(F)F)CC4)CC3)cc2)CC1 | -33.7%
O=c1cc(N2CCOCC2)oc2c(-c3cccc4c3sc3ccccc34)cccc12 | -57.1%
N#Cc1ccc(COC[C@H]2O[C@@H](n3c(NCc4ccc(Cl)c(Cl)c4)nc4c(N)ncnc43)[C@H](O)[C@@H]2O)cc1 | -31.3%
CC(=O)OC1CC2CCC1(C)C2(C)C (stereo unspecified) | -26.5%
O=C(/C=C/c1ccc2ccccc2n1)c1ccncc1 | -54%
Cc1ccc(C(=O)Nc2cccc(C(F)(F)F)c2)cc1Nc1nc(-c2cccnc2)nc2c1cnn2C | -24.4%
Cc1cc(C(=O)NOCCO)c(Nc2ccc(I)cc2F)n(C)c1=O | -88.5%
COc1cc(F)c(F)c(Nc2ccc(I)cc2F)c1NS(=O)(=O)C1(C[C@H](O)CO)CC1 | -78.3%
CC(C)N1CCN(c2ccc(OC[C@@H]3CO[C@@](Cn4cncn4)(c4ccc(Cl)cc4Cl)O3)cc2)CC1 | -76%
CCCC1(CCC)CCC2(CCN(CCCN(CC)CC)C2)CC1 | -95.6%
CNc1nc(-c2ccc3c(N)n[nH]c3c2)cc(N2C[C@@H](C(=O)NC3CCCCC3)CC[C@H]2C)n1 | -23%

Reference: the supplement of paper PMC9177965
